This note sets out measurements from PubChem BioAssay (NCATS).

The structures appear in SMILES notation. Results filed as inconclusive are left out. Entries that show only a call come without a potency. Active and inactive are the calls of the source. The call rests on the fitted dose curve; in most records, active means well fitted curve in the direction sought with a large enough effect; inconclusive means small, poorly fitted or top-dose-only effect, or another doubt; inactive means no such curve, though single readings can be large; an effect the other way counts as inactive or inconclusive.

The test system of one assay is Nanoluciferase (engineered Oplophorus gracilirostris luciferase). Kind of assay: Primary Nanoluciferase (NLuc) qHTS assay for identification of artifact compounds. (AID 1845222). Conditions: NLuc-conditioned medium, Nano-Glo luminescence, 5 min; series mostly up to 54.1 µM. The method, boiled down: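 Diluted conditioned medium from NLuc-expressing S16 cells treated with compounds for 15 min at room temperature, then Nano-Glo substrate added; luminescence read after 5 min. Percent inhibition versus no-enzyme and DMSO controls fitted to 4-parameter Hill equation.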
A general note: Quantitative high-throughput screening tests each substance at several concentrations.
Take `C=C1C(=O)O[C@@H]2CC(C)=C([C@@H](C)CCCO)[C@@H](OC(=O)C(C)C)[C@H]12`: the Potency result was “inactive”. For the compound `Oc1ccc(Nc2nc(-c3ccc(Cl)cc3)cs2)cc1`, the Potency entry is “inactive”. With `Nc1ncnc2c1ncn2[C@@H]1O[C@H](CO)C[C@H]1O`, the Potency result was “inactive”. As for `OCC(Cc1ccccc1)Nc1nc(Oc2ccc3c(c2)CCC3)nc2c1ncn2Cc1ccc(-c2ccccc2)cc1` (configuration not stated), the Potency result was “inactive”. On the same count and under the same terms, the entry for `Cc1cc2nc(NCCCO)n(CC(=O)c3cc(C(C)(C)C)c(O)c(C(C)(C)C)c3)c2cc1C` is “inactive”; for `CC1(C)CC23[C@@H]4CC(=O)[C@@H]2COC(=O)[C@@H]3CC[C@H]41` it is “inactive”; for `CC[C@H](CO)Nc1nc(Nc2cccc(-c3ccccn3)c2)c2ncn(C(C)C)c2n1` it is “inactive”. In the case of `Cc1ccccc1C(=O)Nc1ccc(C(=O)N2CCC[C@@H](O)c3cc(Cl)ccc32)c(C)c1`, the Potency entry is “inactive”. `CCCCn1c(-c2ccccc2)nc(-c2ccccc2)c1CN(Cc1ccc2c(c1)OCO2)Cc1ccc2c(c1)OCO2`: the Potency result was “inactive”. Take `CCOC(=O)c1cccc(CNc2ccc(N(C)C(=O)Nc3ccccc3)cc2)c1`: the Potency entry is “inactive”. On to `CC1CCN(C(c2ccc(F)cc2)c2ccc(C(C)C(=O)O)cc2-c2ccc(C(F)(F)F)cc2)CC1` (configuration not stated), for which the Potency entry was “inactive”. `O=C(NC(NC(=S)Nc1ccc(F)c([N+](=O)[O-])c1)C(Cl)(Cl)Cl)C(c1ccccc1)c1ccccc1` (configuration not stated): the Potency result was “inactive”. As to `COc1ccc(CNC(=O)Nc2ncc([N+](=O)[O-])s2)cc1`, the Potency result is “inactive”. Still for that read-out and setting: in the case of `OCC(CO)(CO)NCC(O)Cn1c2ccc(Cl)cc2c2cc(Cl)ccc21` (configuration not stated) it was “inactive”; in that of `COCCOCCOc1ccc(C2=N[C@@](C)(C(=O)O)CS2)c(O)c1`, “inactive”; in that of `C=C(C)C(=O)O[C@H]1[C@H]2C(=C)C(=O)O[C@@H]2C[C@@H](C)/C=C\C(=O)[C@](C)(O)[C@@H]1OC(C)=O`, “inactive”. With `COc1cc(N2CCOCC2)ccc1Nc1ncc(F)c(Nc2ccccc2NS(C)(=O)=O)n1`, the Potency result is “inactive”. For the compound `CC(C)N(CCCNC(=O)Nc1ccc(C(C)(C)C)cc1)C[C@H]1O[C@@H](n2cc(Br)c3c(N)ncnc32)[C@H](O)[C@@H]1O`, the Potency result is “inactive”.

As to `O=C(c1ccc(F)c(F)c1Nc1ccc(I)cc1F)N1CC(O)(C2CCCCN2)C1` (configuration not stated), the Potency entry was “inactive”. Same read-out and setting: in the case of `CC(=O)N[C@@H](CC(=O)O)C(=O)N[C@@H](CCC(=O)O)C(=O)N[C@H](C(=O)N[C@@H](CC(=O)O)C(=O)Nc1ccc2c(C)cc(=O)oc2c1)C(C)C` it was “inactive”; in that of `CC1CCCC(SCC(O)C(=O)O)CC(=O)c2c(O)cc(O)cc2CC(=O)O1` (configuration not stated), “inactive”. With `COc1ccccc1NC(=O)Nc1ccc2ccccc2c1`, the Potency result is “inactive”. The same measure, in the same setting: in the case of `CN1CCN(C(=O)c2ccc(Nc3nccc(-c4cccs4)n3)cc2Cl)CC1` it was “inactive”. For `Cn1cc(-c2cnc3ccc4ccc(CS(=O)(=O)NCc5ccccn5)cc4c(=O)c3c2)cn1`, the Potency entry is “inactive”. Turning to `C=C1[C@@H](C2=CC(=O)OC2)CC[C@@]2(O)[C@@H]1CC1[C@H]2CC[C@@H]2C[C@@H](O[C@H]3O[C@@H](C)[C@@H](O[C@@H]4O[C@H](CO[C@@H]5O[C@H](CO)[C@@H](O)[C@H](O)[C@H]5O)[C@@H](O)[C@H](O)[C@H]4O)[C@H](OC)[C@H]3O)CC[C@]12C` (some centres not stated), the activity, negative = inhibition was -0.15% [at 11.6 µM] (inactive). As for `C=C(C)[C@@H]1CC[C@]2(C(=O)O)CC[C@]3(C)C(CCC4[C@@]5(C)C[C@@H](O)[C@H](O)C(C)(C)C5CC[C@]43C)C12` (some centres not stated), the Potency result is “inactive”. Still for that read-out and setting: in the case of `CCS(=O)(=O)N(Cc1cccnc1)c1cccc(-c2ccc(C#N)cc2)c1` it was “inactive”; in that of `CC(C)CCC[C@@H](C)[C@H]1CC[C@H]2[C@@H]3CC=C4C[C@@H](OC(=O)NCCN(C)C)CC[C@]4(C)[C@H]3CC[C@]12C`, “inactive”. Same read-out and setting: in the case of `O=C(NNc1ccccc1)c1ccncc1` it was “inactive”; in that of `C=C1[C@@H](C)[C@H]2[C@H](Cc3c[nH]c4ccccc34)NC(=O)[C@]23C(=O)/C=C/C(=O)[C@H](O)/C(C)=C\[C@@H](C)C/C=C/[C@H]3[C@@H]1O`, “inactive”.

With `CC(C)(C)c1ccc(CNC(=S)NCc2ccc(NS(C)(=O)=O)c(F)c2)cc1`, the Potency result was “inactive”. For `CNCc1ccc(C)c(NC(=O)c2ccc(Nc3nc(-c4ccccc4)c4ccccc4n3)cc2)c1`, the Potency result is “inactive”. Regarding `CC1CCC(n2c3cnccc3c3cnc(Nc4ccc5c(n4)CCN(C(=O)CO)C5)nc32)CC1` (configuration not stated), the Potency entry is “inactive”. For `C=CC(=O)Nc1cc(Nc2nccc(-c3cn(C)c4ccccc34)n2)c(OC)cc1N(C)CCN(C)C`, the Potency entry was “inactive”. Turning to `COc1cc2ncnc(Nc3ccc(Oc4ccccc4)cc3)c2cc1OC`, the Potency entry was “inactive”.

System in a further assay: not listed separately
Kind of assay: Primary redox qHTS assay for identification of artifact compounds. (AID 1845223). Further: potency means the concentration at half of the fitted maximal effect. To be noted: Amplex Red/HRP redox cycling with DTT, fluorescence; series mostly up to 53.8 µM. The method, boiled down:
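Amplex Red (25 uM) and HRP (250 mU/mL) in HBSS, with compounds for 15 min, then 250 uM DTT for 30 min, room temperature, dark. Fluorescence 525/598 nm read; normalized to DMSO and 10 uM DA3003; Hill fit.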
On to `Oc1ccc(Nc2nc(-c3ccc(Cl)cc3)cs2)cc1`, for which the Potency result is “inactive”. The same measure, in the same setting: in the case of `Nc1ncnc2c1ncn2[C@@H]1O[C@H](CO)C[C@H]1O` it was “inactive”; in that of `OCC(Cc1ccccc1)Nc1nc(Oc2ccc3c(c2)CCC3)nc2c1ncn2Cc1ccc(-c2ccccc2)cc1` (configuration not stated), “inactive”; in that of `Cc1cc2nc(NCCCO)n(CC(=O)c3cc(C(C)(C)C)c(O)c(C(C)(C)C)c3)c2cc1C`, “inactive”.

In the case of `CC1(C)CC23[C@@H]4CC(=O)[C@@H]2COC(=O)[C@@H]3CC[C@H]41`, the Potency result is “inactive”. As for `Cc1ccccc1C(=O)Nc1ccc(C(=O)N2CCC[C@@H](O)c3cc(Cl)ccc32)c(C)c1`, the Potency result is “inactive”.

For `CCCCn1c(-c2ccccc2)nc(-c2ccccc2)c1CN(Cc1ccc2c(c1)OCO2)Cc1ccc2c(c1)OCO2`, the Potency entry is “inactive”. `CCOC(=O)c1cccc(CNc2ccc(N(C)C(=O)Nc3ccccc3)cc2)c1`: the Potency was 23.8 µM (active). For `CC1CCN(C(c2ccc(F)cc2)c2ccc(C(C)C(=O)O)cc2-c2ccc(C(F)(F)F)cc2)CC1` (configuration not stated), the Potency result was “inactive”.

With `O=C(NC(NC(=S)Nc1ccc(F)c([N+](=O)[O-])c1)C(Cl)(Cl)Cl)C(c1ccccc1)c1ccccc1` (configuration not stated), the Potency entry was “inactive”. As to `COc1ccc(CNC(=O)Nc2ncc([N+](=O)[O-])s2)cc1`, the Potency result is “inactive”. On the same count and under the same terms, the entry for `C=C(C)C(=O)O[C@H]1[C@H]2C(=C)C(=O)O[C@@H]2C[C@@H](C)/C=C\C(=O)[C@](C)(O)[C@@H]1OC(C)=O` is “inactive”; for `COc1cc(N2CCOCC2)ccc1Nc1ncc(F)c(Nc2ccccc2NS(C)(=O)=O)n1` it is “inactive”. For `O=C(c1ccc(F)c(F)c1Nc1ccc(I)cc1F)N1CC(O)(C2CCCCN2)C1` (configuration not stated), the Potency result is “inactive”. Still for that read-out and setting: the entry for `O=[N+]([O-])c1ccc(-[n+]2nc(-c3ccccc3)nn2-c2ccc(I)cc2)cc1` is “inactive”. As to `CC1CCCC(SCC(O)C(=O)O)CC(=O)c2c(O)cc(O)cc2CC(=O)O1` (configuration not stated), the Potency result was “inactive”. Regarding `COc1ccccc1NC(=O)Nc1ccc2ccccc2c1`, the Potency entry was “inactive”. The same measure, in the same setting: the entry for `CN1CCN(C(=O)c2ccc(Nc3nccc(-c4cccs4)n3)cc2Cl)CC1` is “inactive”.

Consider `Cn1cc(-c2cnc3ccc4ccc(CS(=O)(=O)NCc5ccccn5)cc4c(=O)c3c2)cn1`, for which the Potency result was “inactive”. On to `C=C(C)[C@@H]1CC[C@]2(C(=O)O)CC[C@]3(C)C(CCC4[C@@]5(C)C[C@@H](O)[C@H](O)C(C)(C)C5CC[C@]43C)C12` (some centres not stated), for which the Potency entry was “inactive”. As to `CCS(=O)(=O)N(Cc1cccnc1)c1cccc(-c2ccc(C#N)cc2)c1`, the Potency entry is “inactive”. Regarding `CC(C)CCC[C@@H](C)[C@H]1CC[C@H]2[C@@H]3CC=C4C[C@@H](OC(=O)NCCN(C)C)CC[C@]4(C)[C@H]3CC[C@]12C`, the Potency entry is “inactive”. On to `O=C(NNc1ccccc1)c1ccncc1`, for which the Potency result was “inactive”. Consider `C=C1[C@@H](C)[C@H]2[C@H](Cc3c[nH]c4ccccc34)NC(=O)[C@]23C(=O)/C=C/C(=O)[C@H](O)/C(C)=C\[C@@H](C)C/C=C/[C@H]3[C@@H]1O`, for which the Potency entry was “inactive”. On to `CNCc1ccc(C)c(NC(=O)c2ccc(Nc3nc(-c4ccccc4)c4ccccc4n3)cc2)c1`, for which the Potency entry was “inactive”. In the case of `CC1CCC(n2c3cnccc3c3cnc(Nc4ccc5c(n4)CCN(C(=O)CO)C5)nc32)CC1` (configuration not stated), the Potency entry was “inactive”.

Regarding `COc1cc2ncnc(Nc3ccc(Oc4ccccc4)cc3)c2cc1OC`, the Potency entry was “inactive”.
